Measured values as given in PubChem BioAssay (NCATS).
Results filed as inconclusive are left out. Where a call stands in place of a potency, no number is given. Calls of active or inactive are those of the source. The call rests on the fitted dose curve; in most records, active means well fitted cell-killing curve with a large enough effect; inconclusive means small, poorly fitted or top-dose-only effect, or effect the other way; inactive means no such curve, though single readings can be large or run the other way.

assay: Quantitative High-Throughput drug screen in 47 multiple myeloma cell lines against the NCATS MIPE library collection: VP6_DJ cell viability assay (AID 1919867); details: ATP luminescence, 48 h; series mostly up to 45.8 µM; further: nearly all actives have a fitted effect of over 40% in size
How it was run: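 Viability after 48 h drug exposure was measured as ATP-dependent luminescence. Cells, 500 per well, sat at 37 °C under 5% CO2; DMSO wells set 100%, media-only wells 0%.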
Potency means the concentration at half of the fitted maximal effect.

SMILES	Potency
C[C@@H](NC(=O)c1ncnc(N)c1Cl)c1ncc(C(=O)Nc2cc(C(F)(F)F)c(Cl)cn2)s1	20.9 µM (active)
C[C@@H](O)[C@H]1C(=O)N2C(C(=O)OCOC(=O)C(C)(C)C)=C(SC3CN(C4=NCCS4)C3)[C@H](C)[C@H]12	inactive
CN(C)CC[C@H](CSc1ccccc1)Nc1ccc(S(=O)(=O)NC(=O)c2ccc(N3CCN(Cc4ccccc4-c4ccc(Cl)cc4)CC3)cc2)cc1[N+](=O)[O-]	2.64 µM (active)
O=c1[nH]c(=O)n([C@H]2C[C@@H](O)[C@@H](CO)O2)cc1I	inactive
CN1CCN2c3ncccc3Cc3ccccc3C2C1 (configuration not stated)	inactive
N#CC(c1ccnc(NCCc2cccnc2)n1)c1nc2ccccc2s1 (configuration not stated)	10.5 µM (active)
CN1[C@H]2CC[C@H]1CC(OC(=O)c1c[nH]c3ccccc13)C2 (some centres not stated)	8.33 µM (active)
CN[C@@H]1[C@@H](O)[C@@H](O[C@@H]2[C@@H](O)[C@H](O[C@H]3O[C@H](CN)[C@@H](O)[C@H](O)[C@@H]3O)[C@@H](N)C[C@@H]2NC(=O)[C@@H](O)CN)OC[C@]1(C)O	inactive
NC(=O)c1ccc(N(C(N)=O)c2c(F)cccc2F)nc1-c1ccc(F)cc1F	16.6 µM (active)
NS(=O)(=O)c1cc(Cl)c(Cl)c(S(N)(=O)=O)c1	inactive
CCN(CC)CCCCNc1nc2cc(Cl)c(Cl)cc2nc1-c1ccc(-c2cccs2)s1	8.33 µM (active)
CC1(C)[C@H]2CC[C@]3(C)[C@@H](C(=O)C=C4[C@@H]5C[C@@](C)(C(=O)O)CC[C@]5(C)CC[C@]43C)[C@@]2(C)CC[C@@H]1O	inactive
